# Laboratory results: PubChem BioAssay (NCI)
# About 83,000 compounds went through this panel and 20% of them were active in at least one assay; those are over-represented in the sample as a whole.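 Assay: single dose, 48 h. Readout: percent growth (0 = no net growth; negative = cell death). Active: <10.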 Activity calls are given as the source filed them.
# System: HL-60(TB) leukemia
# Assay: NCI-60 one-dose screen, 48 h (100 = growth as untreated, 0 = no growth, -100 = all killed)
# Settings: 10 µM unless noted
row,SMILES,growth
1,CC(=O)c1c(C)nc(SCC(=O)Nc2cccc(O)c2)n1-c1ccc(Cl)cc1,88.3% (inactive)
2,C=C(Cl)C(=NC(C)(C)C)Nc1ccccc1C,43.3% (inactive)
3,Cc1nn(-c2ccc(Cl)cc2)c(=O)n1CCOc1ccccc1Cl,106% (inactive)
4,Oc1cc(Cl)ccc1Cc1ccc(Cl)cc1O,41.4% (inactive)
5,CN(C)C(=O)c1cc2cnc(Nc3ccc(-c4csc5c(=S)cc(N6CCOCC6)oc45)cc3)nc2n1C1CCCC1,-30.6% (active)
6,COc1cc(C)c2sc3ccccc3c(=O)c2c1NCCN(C)C,61.2% (inactive)
7,COc1cc2cc(Oc3ccc(NC(=O)c4ccccc4)cc3)c(C)nc2cc1OC,100% (inactive)
8,COc1ccc2c(c1)c(-c1nonc1-c1cn(C)c3ccccc13)cn2C,2.88% (active)
9,NC(=O)Nc1ccc2ncnc(Nc3cccc(O)c3)c2c1,105% (inactive)
10,CC(C)(C)n1cc(-c2ccnc(NCCNS(=O)(=O)c3ccc(F)cc3)c2)c(-c2cccc(O)c2)n1,46.6% (inactive)
